D1 potentiator – Potentiators of Human D1 Dopamine Receptor: qHTS. D(1A) dopamine receptor (Homo sapiens), P21728. HEK293 TREx D1 cells, calcium flux, dopamine EC20 potentiation. potentiation, % at 10 µM. hit rate 0.036% among 360,000; in the data active = potentiation above about 30%
Target sequence (P21728 whole entry, looked up): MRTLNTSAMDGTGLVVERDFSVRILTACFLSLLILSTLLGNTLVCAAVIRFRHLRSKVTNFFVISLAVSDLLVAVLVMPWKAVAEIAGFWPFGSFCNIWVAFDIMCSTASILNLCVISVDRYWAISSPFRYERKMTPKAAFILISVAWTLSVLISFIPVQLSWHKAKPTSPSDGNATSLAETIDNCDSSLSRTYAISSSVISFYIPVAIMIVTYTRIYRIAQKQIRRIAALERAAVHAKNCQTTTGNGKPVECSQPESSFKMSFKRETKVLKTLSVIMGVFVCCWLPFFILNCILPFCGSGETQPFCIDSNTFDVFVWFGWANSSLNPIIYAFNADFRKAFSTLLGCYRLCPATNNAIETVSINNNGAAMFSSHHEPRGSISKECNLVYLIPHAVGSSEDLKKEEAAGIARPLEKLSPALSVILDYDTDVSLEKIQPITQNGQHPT
D3 ag – qHTS of D3 Dopamine Receptor Agonist: qHTS | D3R DiscoveRx beta-arrestin cells, luminescence, 90 min | D(3) dopamine receptor (Homo sapiens), P35462 | hit rate 0.58% among 410,000 | max activation, %; in the data active = max activation above about 30%
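Cells at 1500/well, incubated overnight, then treated with pinned compounds (dopamine as control) for 90 min at 37 degrees C. DiscoveRx reagent added for 30 - 60 minutes at room temperature; luminescence read.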
D1 agonist – Allosteric Agonists of the Human D1 Dopamine Receptor: qHTS; D(1A) dopamine receptor (Homo sapiens), P21728; activation, % at 2 µM; hit rate 1% among 360,000; AID 504660, 2011; HEK293 T-REx D1 cells, calcium flux, agonist mode; in the data active = activation above about 30%
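Tetracycline-induced HEK293 TREx D1 cells, force-coupled to calcium signalling, were dye-loaded with a no-wash calcium kit. Compound was pin-added after a 10 s baseline. Fluorescence was read kinetically at 1 cycle/s for 180 s, with calcium rises flagged as agonism.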
D3 antag – qHTS of D3 Dopamine Receptor Antagonist: qHTS; max response, negative = inhibition, %; AID 652054, 2013; D3R cells, DiscoveRx beta-arrestin luminescence, antagonist mode; hits give low values; hit rate 2.5% among 360,000; in the data active = max response below about -50%; inconclusive = no clear call, values can overlap the other calls
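Cells plated overnight at 1500 cells/well, then exposed to library compounds with dopamine controls for 90 minutes at 37 degrees C. DiscoveRx reagent added for 30–60 minutes at room temperature; luminescence read, quantitative HTS format.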
D1 antagonist – Antagonist of Human D 1 Dopamine Receptor: qHTS; D(1A) dopamine receptor (Homo sapiens), P21728; HEK293 TREx D1 cells, calcium flux, dopamine EC80; hits give low values; activity change, negative = inhibition, % at 10 µM; hit rate 3.2% among 360,000; AID 504652, 2011; in the data active = activity change below about -30%
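Cells carrying a force-coupled, tetracycline-inducible human D1 receptor report calcium flux. Each well gets a 10 s baseline, compound with 180 s monitoring, then an EC80 dopamine stimulus with a second 180 s kinetic read.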
Hits are given with their value; 0 = inactive; ? = inconclusive; - = not tested or not shown; ! = not confirmed by another sample. Most compounds without a hit are left out; they make up all but 6.1% or so of the library.

SMILES	D1 potentiator	D3 ag	D1 agonist	D3 antag	D1 antagonist
O=C(Cn1c(SCCOc2ccc(Cl)cc2)nc2ccccc21)N1CCCCC1	0	0	0	-	0
CC1OC2(C)OC(=N)C1(C#N)C(C#N)(C#N)C2c1ccccc1 (stereo unspecified)	0	0	0	0	-35
CCSC1=NCCN1C(=O)Cc1ccc(-c2ccccc2)cc1	0	0	0	0	-44
CCOc1cc(CN2CCCC(C(=O)c3cccc(C(F)(F)F)c3)C2)ccc1O (stereo unspecified)	0	0	0	-70	0
Cc1ccc(N2CC(NC(=O)C3CCCCC3)CC2=O)cc1C (stereo unspecified)	0	0	0	-	-
COc1ccc(C(=O)NC(=S)NCC2CCCO2)cc1 (stereo unspecified)	0	0	0	0	0
O=C(NC(c1ccc(Cl)cc1)c1cnccn1)C1CCN(CCOc2ccc(F)cc2)CC1 (stereo unspecified)	-	0	-	?	-
Nc1nc(-c2ccccc2)nn1C(=O)c1ccco1	0	0	0	0	-34.1
O=C(CCN1CCN(c2ccccc2)CC1)N/N=C/c1ccc([N+](=O)[O-])o1	0	0	0	0	-43.4
N#Cc1ccc(-c2cccnc2)nc1SCC(=O)c1ccccc1	0	0	108	0	0
CCOC(=O)N1CCN(c2c(N3CCN(c4ccccc4OC)CC3)c(=O)c2=O)CC1	0	0	0	0	-33
CCC(Cn1nnc2ccccc2c1=O)NC(=O)Nc1cccc(C)c1C (stereo unspecified)	0	0	0	-	0
CSc1nc(NC(C)(C)C)nc(Oc2ccc(=O)n(C)n2)n1	0	0	0	0	-34.2
COc1ccc(Cc2nc3ccccc3n2Cc2ccccc2F)cc1	0	0	0	-	0
O=C1C(=C2CCc3ccccc32)Cc2ccccc21	-	0	-	0	-
O=C(COc1ccccc1)NCc1ccccc1	0	0	0	0	0
Cc1cccc(NC(=O)CSc2ncc3c(n2)-c2ccccc2N(Cc2ccc(F)cc2)S3(=O)=O)c1C	0	0	0	-	0
N#Cc1c(-c2ccccc2)cc(C2CC2)nc1N	0	0	31	0	0
Cn1c(=O)[nH]c(=O)c2c1nc(Br)n2CCOc1ccccc1	0	0	0	-53	0
COc1cccc(C2=NOC(C(=O)Nc3ccc4c(c3)OCO4)C2)c1 (stereo unspecified)	0	0	0	0	0
N#Cc1ccsc1NC(=O)c1ccc(Cl)c([N+](=O)[O-])c1	0	0	39	0	-38
Nc1nc(N)c(S(=O)(=O)c2ccccc2)c(Nc2ccc(Br)cc2)n1	0	0	0	-	0
CCn1c(NCc2cccc(OC)c2OC)nc2ccccc21	0	0	0	0	0
CCOC(=O)c1cnc2ccc(C)cc2c1Nc1ccc(N2CCOCC2)cc1	0	0	0	-59	0
CCCCNC(=O)C1CC(=O)N(C2CCCCC2)C1 (stereo unspecified)	0	0	31.5	0	0
SMILES	D1 potentiator	D3 ag	D1 agonist	D3 antag	D1 antagonist
COc1ccc(OC)c(CCNC(=O)c2cnn(-c3ccccc3)c2-n2cccc2)c1	0	0	0	-	0
O=S(=O)(Cc1ccccc1)Nc1ccccc1	0	0	0	0	0
COc1cc(C(=O)NCc2nc3cccnc3n2Cc2ccc(C)cc2)cc(OC)c1OC	0	0	0	-	0
CC(=O)c1cccc(NC(=O)CSc2nc(=O)n(Cc3ccco3)c3c2CCC3)c1	0	0	0	-	-
CC(C)c1ccc(CNCc2ccccc2)cc1	0	0	50.1	?	0
O=C(Nc1cccc(C(F)(F)F)c1)c1ccc2snnc2c1	0	0	0	-	0
Cc1ccccc1NC(=O)c1cccc(S(=O)(=O)Nc2cccc(C(=O)O)c2)c1	0	0	0	0	-31
COc1ccc(CCNC(=O)c2nc(SCc3ccc(F)cc3)ncc2Cl)cc1OC	0	0	0	-	0
COc1ccc(CSc2nc(C)cc(=O)[nH]2)cc1Br	0	0	0	-84	0
CN1CC=C2C(C#N)=C(N)C(C#N)(C#N)[C@H](c3ccoc3)[C@H]2C1	0	0	0	0	0
CCN(CC)c1ccc(/C=N/n2c(-c3ccccc3Br)n[nH]c2=S)cc1	0	0	0	-71	0
O=C(O)c1ccc(N/N=C/c2ccc(OC(=O)c3cccc(Cl)c3)cc2)cc1	0	0	37.0	0	-35.9
CN(C)c1cccc(/C=C(\C#N)c2ccccc2)c1	0	0	0	0	-32
COc1cc(CNc2ccc3[nH]c(=O)[nH]c3c2)ccc1OCc1ccc(F)cc1	0	0	0	0	0
O=C(Nc1cccc(Cl)c1)Nc1ccon1	0	0	0	0	0
CCNc1ccccc1CP(=O)(c1ccccc1)c1ccccc1O (stereo unspecified)	0	0	35	0	0
COCCn1nnnc1C(c1cccc(OC)c1OC)N1CCN(C(=O)c2ccco2)CC1 (stereo unspecified)	0	0	0	0	0
Cc1onc(-c2ccccc2Cl)c1C(=O)Oc1cc(N)n(S(=O)(=O)c2ccc(F)cc2)n1	0	0	0	0	0
CN(CC(=O)N1CCc2ccccc21)S(=O)(=O)c1ccc(Cl)cc1	0	0	0	0	0
Cc1ccc(Cn2nc(C)c(NC(=O)C3(C)CC3(Br)Br)c2C)cc1 (stereo unspecified)	0	0	0	0	-38.4
CCc1cccc(NC(=O)CCNS(=O)(=O)c2ccc3c(c2)CCN3C(C)=O)c1	0	0	0	-	0
Cc1cc(N2CCC(C)CC2)c(F)cc1[N+](=O)[O-]	0	0	0	0	0
CCOC(=O)c1c(C)[nH]c(C(=O)COC(=O)C2(C)CC2(Cl)Cl)c1C (stereo unspecified)	0	45	0	0	0
CC(C)(CO)NCc1c(OCc2ccc(Cl)cc2)ccc2ccccc12	0	0	35	0	0
Cc1cccc(N2CCn3c2nc2c3c(=O)n(C/C=C/c3ccccc3)c(=O)n2C)c1	0	0	0	-	0
Cc1cccc(OCC(=O)Nc2ccc(-c3nc4cc(C)ccc4o3)c(O)c2)c1	0	0	0	-	0
CCN1CCN(Cc2ccc(NC(=O)c3ccc(C)c(NC(=O)C(=O)c4c[nH]c5ccccc45)c3)cc2C(F)(F)F)CC1	0	0	0	-72!	0
CCc1ccc(Sc2cc(C(=O)O)c3ccccc3n2)cc1	0	0	0	-	0
CCOC(=O)C1CCN(S(=O)(=O)Cc2ccccc2)CC1	0	0	0	0	0
